In PubChem BioAssay (EPA / NIEHS) one finds AC50 and outcome data, which are given here for 17 compounds.

Structures are written as SMILES. Inconclusive results are not listed. Activity calls are given as the source filed them. How the source made its calls: active means hit-call score of the fitted dose curve at least 0.9, where 1 is the maximum; inconclusive means response in the unintended direction; inactive means score below 0.9.

Sequence of rat Constitutive Nitric Oxide Synthase (CNOS), Nos1 (gene 24598) (P29476 whole entry, looked up): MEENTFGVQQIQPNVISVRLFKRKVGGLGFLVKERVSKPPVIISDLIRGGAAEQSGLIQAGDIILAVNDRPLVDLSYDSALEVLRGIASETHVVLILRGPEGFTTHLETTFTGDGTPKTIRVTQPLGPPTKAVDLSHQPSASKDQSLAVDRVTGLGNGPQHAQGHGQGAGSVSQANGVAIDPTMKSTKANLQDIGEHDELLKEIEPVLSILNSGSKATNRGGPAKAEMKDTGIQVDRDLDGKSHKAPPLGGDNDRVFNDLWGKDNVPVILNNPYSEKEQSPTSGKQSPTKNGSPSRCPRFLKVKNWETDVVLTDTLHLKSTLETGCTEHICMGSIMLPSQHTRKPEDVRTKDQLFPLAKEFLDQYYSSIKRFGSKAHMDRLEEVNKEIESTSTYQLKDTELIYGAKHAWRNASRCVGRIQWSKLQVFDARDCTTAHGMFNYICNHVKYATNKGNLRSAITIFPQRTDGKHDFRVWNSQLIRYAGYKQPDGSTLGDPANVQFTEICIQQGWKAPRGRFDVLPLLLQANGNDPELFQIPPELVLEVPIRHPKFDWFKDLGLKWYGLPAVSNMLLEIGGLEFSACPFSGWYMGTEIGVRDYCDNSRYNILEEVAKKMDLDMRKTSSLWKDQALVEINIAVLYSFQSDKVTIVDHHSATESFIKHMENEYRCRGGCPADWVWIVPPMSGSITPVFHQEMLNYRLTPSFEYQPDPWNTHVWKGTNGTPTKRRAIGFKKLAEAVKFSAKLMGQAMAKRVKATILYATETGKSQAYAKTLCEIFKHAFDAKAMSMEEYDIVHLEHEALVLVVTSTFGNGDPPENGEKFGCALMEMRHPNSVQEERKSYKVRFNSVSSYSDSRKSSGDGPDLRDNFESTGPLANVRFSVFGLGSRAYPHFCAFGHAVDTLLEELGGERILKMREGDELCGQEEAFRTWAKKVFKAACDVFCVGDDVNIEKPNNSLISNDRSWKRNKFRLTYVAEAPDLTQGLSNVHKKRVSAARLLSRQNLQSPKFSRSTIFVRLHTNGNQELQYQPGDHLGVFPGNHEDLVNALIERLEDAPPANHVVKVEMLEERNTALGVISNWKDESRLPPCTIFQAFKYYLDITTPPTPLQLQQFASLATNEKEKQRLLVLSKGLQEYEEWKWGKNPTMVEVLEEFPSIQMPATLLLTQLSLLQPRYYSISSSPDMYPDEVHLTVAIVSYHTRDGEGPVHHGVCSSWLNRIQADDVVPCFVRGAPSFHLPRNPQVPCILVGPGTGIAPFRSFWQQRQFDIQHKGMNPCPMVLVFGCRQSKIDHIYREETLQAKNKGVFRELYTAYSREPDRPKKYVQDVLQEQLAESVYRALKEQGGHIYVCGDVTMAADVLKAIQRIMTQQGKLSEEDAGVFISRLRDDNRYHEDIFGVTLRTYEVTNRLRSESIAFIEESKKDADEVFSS
Sequence of rat Acetylcholinesterase (AChE), Ache (gene 83817) (P37136 whole entry, looked up): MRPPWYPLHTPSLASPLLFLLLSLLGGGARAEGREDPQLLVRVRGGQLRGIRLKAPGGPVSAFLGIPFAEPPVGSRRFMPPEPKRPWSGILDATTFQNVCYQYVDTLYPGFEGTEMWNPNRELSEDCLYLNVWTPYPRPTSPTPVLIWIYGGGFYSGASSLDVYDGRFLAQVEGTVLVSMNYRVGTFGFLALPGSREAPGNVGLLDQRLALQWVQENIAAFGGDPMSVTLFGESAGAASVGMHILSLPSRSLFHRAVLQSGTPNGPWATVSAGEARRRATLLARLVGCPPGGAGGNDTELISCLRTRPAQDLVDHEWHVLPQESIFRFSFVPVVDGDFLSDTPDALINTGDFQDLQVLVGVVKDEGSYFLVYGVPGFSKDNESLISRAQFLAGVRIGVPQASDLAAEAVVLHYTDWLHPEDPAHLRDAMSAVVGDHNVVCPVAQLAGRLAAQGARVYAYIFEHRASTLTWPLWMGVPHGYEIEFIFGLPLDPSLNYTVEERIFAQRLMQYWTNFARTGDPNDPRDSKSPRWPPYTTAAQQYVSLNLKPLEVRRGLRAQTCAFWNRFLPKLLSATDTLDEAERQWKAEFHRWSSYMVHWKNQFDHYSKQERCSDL
Sequence of rat Monoamine Oxidase, MAO-B, Central (MAOBC), Maob (gene 25750) (P19643 whole entry, looked up): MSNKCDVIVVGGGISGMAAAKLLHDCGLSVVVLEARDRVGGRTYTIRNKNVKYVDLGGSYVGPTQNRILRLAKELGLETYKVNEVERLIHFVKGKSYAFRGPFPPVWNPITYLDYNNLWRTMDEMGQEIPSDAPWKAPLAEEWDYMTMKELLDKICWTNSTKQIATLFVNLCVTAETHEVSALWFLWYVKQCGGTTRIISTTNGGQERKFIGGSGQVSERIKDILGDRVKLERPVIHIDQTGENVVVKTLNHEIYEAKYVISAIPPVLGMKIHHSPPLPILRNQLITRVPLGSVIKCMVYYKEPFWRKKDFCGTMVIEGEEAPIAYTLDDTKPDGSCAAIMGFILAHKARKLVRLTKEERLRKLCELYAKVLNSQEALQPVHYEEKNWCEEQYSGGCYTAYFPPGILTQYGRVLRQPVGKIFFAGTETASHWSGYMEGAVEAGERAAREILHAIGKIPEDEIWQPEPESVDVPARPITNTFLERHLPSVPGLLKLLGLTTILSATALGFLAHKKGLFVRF

The target of one assay is rat Acetylcholinesterase (AChE), Ache (gene 83817) (UniProt P37136). The assay can be described thus: NVS_ENZ_rAChE: NovaScreen (NVS) Enzymatic Assay for rat Acetylcholinesterase (AChE) (AID 2283233). The method, boiled down:
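Rat brain membrane acetylcholinesterase activity measured colorimetrically 0.33 h after compound addition, loss of signal relative to DMSO. Primary screen in duplicate at 25 uM; actives re-run as concentration-response with 50 uM top concentration.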
Broadly, the AC50 is the concentration giving half of the maximal activity seen. Consider `CCOC(=O)CC(SP(=O)(OC)OC)C(=O)OCC` (configuration not stated), for which the AC50 is 0.917 µM (active). For the compound `CC(=NC#N)N(C)Cc1ccc(Cl)nc1`, the result was inactive. Regarding `CCOP(=S)(OCC)OC(Cl)C(Cl)(Cl)Cl` (configuration not stated), the half-maximal activity concentration (AC50) is 4.06 µM (active). For `CCCSP(=O)(OCC)Oc1ccc(Br)cc1Cl` (configuration not stated), the AC50 was 2.32 µM (active). On the same count and under the same terms, with `CNC(=O)Oc1cccc2c1OC(C)(C)O2` the figure was 0.797 µM (active). Consider `CNC(=O)ON=C(SC)C(=O)N(C)C`, for which the AC50 is 3.26 µM (active). Same read-out and setting: the same measure for `CNC(=O)ON=C(C)SC`: 3.86 µM (active); for `COP(=O)(OC)SCn1c(=O)oc2cc(Cl)cnc21`: 2.11 µM (active).

The target of a further assay is rat Constitutive Nitric Oxide Synthase (CNOS), Nos1 (gene 24598) (UniProt P29476). The assay can be described thus: NVS_ENZ_rCNOS: NovaScreen (NVS) Enzymatic Assay for rat Constitutive Nitric Oxide Synthase (CNOS) (AID 2283236). The method, boiled down:
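Enzyme activity in rat brain membrane preparation, read 1 h after dosing by filter-based radiometric scintillation counting. Primary screen in duplicate at 25 uM; actives (e.g., ≥30% inhibition) then run in concentration-response up to 50 uM.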
For the compound `CCCCN(CC)c1c([N+](=O)[O-])cc(C(F)(F)F)cc1[N+](=O)[O-]`, the compound was classed as inactive. On to `COP(=O)(NC(C)=O)SC` (configuration not stated), for which the compound was called inactive. Take `CCCCSP(=O)(SCCCC)SCCCC`: the concentration at half-maximal activity (AC50) is 6.6 µM (active).

A further assay addresses rat Monoamine Oxidase, MAO-B, Central (MAOBC), Maob (gene 25750) (UniProt P19643). Put plainly: NVS_ENZ_rMAOBC: NovaScreen (NVS) Enzymatic Assay for rat Monoamine Oxidase, MAO-B, Central (MAOBC) (AID 2283238). The method, boiled down:
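MAO-B activity in rat brain tissue preparation, cell-free, measured radiometrically by scintillation counting 1.17 h after dosing. Screened in duplicate at 25 uM; actives then in concentration-response up to 50 uM. Loss of signal versus DMSO scored.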
Regarding `CSC1=N[C@@](C)(c2ccccc2)C(=O)N1Nc1ccccc1`, the call was inactive. `CSc1nnc(C(C)(C)C)c(=O)n1N`: the AC50 is 16.8 µM (active). Still for that read-out and setting: the same measure for `CCC(=O)Nc1ccc(Cl)c(Cl)c1`: 13 µM (active).

The target of a further assay is sheep Cyclooxygenase-1 (Cox1), PTGS1 (gene 443551) (UniProt P05979). Put plainly: NVS_ENZ_oCOX1: NovaScreen (NVS) Enzymatic Assay for sheep Cyclooxygenase-1 (Cox1) (AID 2283239).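 Further: actives reduce cyclooxygenase activity so potencies are for inhibitors.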 The method, boiled down: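 Native ovine seminal vesicle protein serves as enzyme source in this biochemical assay. Colorimetric signal is recorded 0.66 h after chemical addition, and decreases versus the DMSO control define activity.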
Sequence of sheep Cyclooxygenase-1 (Cox1), PTGS1 (gene 443551) (P05979 whole entry, looked up): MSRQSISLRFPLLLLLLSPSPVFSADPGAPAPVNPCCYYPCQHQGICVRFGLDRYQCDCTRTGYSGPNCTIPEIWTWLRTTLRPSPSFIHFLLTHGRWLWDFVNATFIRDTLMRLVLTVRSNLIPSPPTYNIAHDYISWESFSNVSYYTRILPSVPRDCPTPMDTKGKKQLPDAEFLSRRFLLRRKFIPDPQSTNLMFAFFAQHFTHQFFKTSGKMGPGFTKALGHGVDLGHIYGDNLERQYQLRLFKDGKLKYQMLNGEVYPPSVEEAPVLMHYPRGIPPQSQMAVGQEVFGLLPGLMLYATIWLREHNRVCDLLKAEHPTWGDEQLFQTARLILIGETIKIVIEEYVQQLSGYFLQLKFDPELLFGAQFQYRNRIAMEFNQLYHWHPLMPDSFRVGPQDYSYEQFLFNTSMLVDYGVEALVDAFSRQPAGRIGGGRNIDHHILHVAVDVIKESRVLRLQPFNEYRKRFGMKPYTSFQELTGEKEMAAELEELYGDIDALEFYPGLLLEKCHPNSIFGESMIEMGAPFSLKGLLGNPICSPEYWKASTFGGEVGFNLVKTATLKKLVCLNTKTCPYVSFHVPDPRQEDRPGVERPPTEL
With `CC(C)=CC1C(C(=O)OCN2C(=O)C3=C(CCCC3)C2=O)C1(C)C` (configuration not stated), the half-maximal activity concentration (AC50) is 4.96 µM (active).

On to `CCCCOC(=O)c1ccccc1C(=O)O`, for which the result was inactive. On the same count and under the same terms, the same measure for `CCCSP(=O)(OCC)SCCC`: “inactive”.
